Screening results (PubChem)
The list is not random: actives were taken first. Their share in the collection is about 3.5%.
TEAD-YAP inh = TEAD-YAP interaction inhibition, primary screen, TEAD-YAP interaction inhibitor project, luminescence, HEK-TIYL cells | TEAD-Gal4/YAP UAS-luciferase luminescence | inhibition, % at 9.12 µM | 640,000 tested, 1.4% active; in the data active = inhibition above about 32%;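 also: 0% = median of test compound wells and 100% = reference inhibitor wells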
GPR151 ag = activators of human GPR151, primary screen, cell-based, PathHunter beta-arrestin, luminescence; activation, % at 11.2 µM; PathHunter beta-arrestin GPR151 cells; 650,000 tested, 1% active; in the data active = activation above about 4.9%;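 also: 0% = median of compound wells and 100% = cells with positive control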
MITF inh = MITF inhibitors, primary screen, biochemical, AlphaScreen, human; Microphthalmia-associated transcription factor (Homo sapiens), O75030; AID 1259374, 2018; AlphaScreen MITF homodimerization, bead proximity signal; 650,000 tested, 0.91% active; inhibition, % at 2.6 µM; in the data active = inhibition above about 50%;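 also: 0% = vehicle wells with protein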
Target sequence (O75030 whole entry, looked up): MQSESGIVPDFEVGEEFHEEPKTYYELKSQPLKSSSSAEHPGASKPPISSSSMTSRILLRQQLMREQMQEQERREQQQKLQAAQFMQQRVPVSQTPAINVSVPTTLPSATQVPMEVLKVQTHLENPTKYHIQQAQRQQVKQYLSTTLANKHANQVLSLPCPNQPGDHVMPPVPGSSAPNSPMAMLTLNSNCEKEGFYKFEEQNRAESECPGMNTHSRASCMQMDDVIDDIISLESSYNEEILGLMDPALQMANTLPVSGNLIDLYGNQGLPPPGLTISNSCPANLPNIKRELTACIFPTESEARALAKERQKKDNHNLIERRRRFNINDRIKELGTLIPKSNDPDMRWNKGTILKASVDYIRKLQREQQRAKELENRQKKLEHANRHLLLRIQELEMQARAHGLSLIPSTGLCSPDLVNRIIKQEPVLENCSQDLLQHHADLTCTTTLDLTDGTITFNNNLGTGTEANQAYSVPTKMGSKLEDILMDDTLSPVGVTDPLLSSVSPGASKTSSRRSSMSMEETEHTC
FBW7 activator = FBW7 E3 ligase activators, primary screen, biochemical, AlphaScreen, human | F-box/WD repeat-containing protein 7 (Homo sapiens), Q969H0 | AlphaScreen FBW7–phospho-cyclin E peptide binding, activator screen | normalized activity (activation), % at 26.1 µM | 650,000 tested, 0.13% active | AID 1259310, 2017; in the data active = normalized activity above about 1.9%;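 also: purified mutant Fbw7 with reduced substrate affinity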
GPR151 confirm = GPR151 activators, triplicate retest, confirmation, cell-based, PathHunter beta-arrestin, luminescence. shares compounds with GPR151 ag. GPR151 PathHunter beta-arrestin cells, 90 min; % of EA-reagent control over plate median. activation, % at 11.2 µM. 6,700 tested, under 10 active;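 active = mean percent activation across replicates above the confirmation screen cutoff of 4.91%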
GPR119 counter = GPR119 activators in beta-arrestin cells, counter-screen for GPR151 activator project, cell-based, PathHunter beta-arrestin, luminescence, triplicate; 90 min; 0 = compound-well median, 100 = enzyme-acceptor control; 6,700 tested, 0.3% active; shares compounds with GPR151 ag; activation, % at 11.2 µM;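 active = mean percent activation in the counterscreen above 29.09%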;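 also: counterscreen on off-target GPR119 to flag nonselective hits from the GPR151 activator screen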
* marks the source's active call; other numbers are inactive results; / = no result shown.

SMILES | TEAD-YAP inh | GPR151 ag | MITF inh | FBW7 activator | GPR151 confirm | GPR119 counter
Cc1ccc2c(c1)c(=O)c1ccccc1n2CCCC(=O)Nc1ccc(Br)cc1C | 2 | 0 | -7 | 0 | / | /
N#Cc1ccccc1OCC(=O)N=Nc1c(O)[nH]c2ccccc12 | -14 | 6.0* | 5 | 0 | -1 | -3
O=C(Nn1c(=S)[nH]c2ccsc2c1=O)c1ccccc1 | -22 | 5.0* | 6 | 0 | 1 | 13
Cc1cccc(N(CC(=O)Nc2ccc(C)c(F)c2)C2=NC3CS(=O)(=O)CC3S2)c1 (stereo not drawn) | 11 | -1 | 1 | -1 | / | /
CCOC(=O)N1CCN(C(=O)C2CCN(Cc3cc(OC)ccc3OC)CC2)CC1 | 3 | 0 | 41 | 0 | / | /
O=C(Nc1cccc(C(F)(F)F)c1)c1nn2c(C(F)(F)F)cc(-c3ccc(Br)o3)nc2c1Br | 9 | 17* | 3 | 0 | 0 | 0
Cc1ccc(NC(=O)C(=O)N/N=C/c2ccc([N+](=O)[O-])cc2)cc1C | -18 | 15* | -18 | 0 | 0 | 14
COCCCn1c(-c2ccc(C(C)(C)C)cc2)n[nH]c1=S | -10 | 12* | 0 | 0 | 0 | -12
O=C(NCCN1CCCC1)c1ccc(-c2ccccc2)s1 | -8 | 0 | 2 | 0 | / | /
O=C/C(=C\Nn1cnnc1)c1nc2ccccc2o1 | 2 | 15* | 13 | 0 | 0 | -7
CC1(C)CC(NC(=O)CCC(=O)N2C(C)(C)CC(N)CC2(C)C)CC(C)(C)N1 | 1 | 2 | 3 | 0 | / | /
CN(CCOc1ccccc1)Cc1nc(-c2ccccc2)no1 | -5 | 9.5* | 11 | 0 | 0 | -8
CCOc1ccccc1N(CC(=O)N1CCCC1)S(=O)(=O)c1ccc(C)cc1 | -1 | 6.0* | -1 | 0 | 0 | -5
Cc1ccc2occ(C(=O)c3ccccc3Cl)c(=O)c2c1 | 11 | 7.7* | 10 | 0 | 1 | -6
CC(=O)N1CCN(c2ncc(Cl)cc2Cl)CC1 | -4 | -2 | 22 | 0 | / | /
CC1CN(C(=O)CCC(=O)NC2CCCC2)c2ccccc2O1 (stereo not drawn) | -6 | 5.1* | 5 | 0 | 0 | -2
Nc1cc[n+](CC(=O)c2ccccc2)cc1 | -12 | 7.1* | -13 | 0 | 0 | -6
N#C/C(=C\c1ccc(-c2ccccc2C#N)o1)C(N)=S | 1 | 6.0* | 0 | 0 | 0 | 1
COc1ccc(CNC(=O)c2sc3nc(-c4cccs4)ccc3c2N)cc1 | 4 | 0 | 1 | 1 | / | /
Cc1ccc(N2C(c3ccc(N(C)C)cc3)C(=O)C2N2C(=O)c3ccccc3C2=O)cc1 (stereo not drawn) | -1 | 8.4* | 23 | 1 | 0 | 4
COc1ccc(C(=O)Nc2ccccc2N2CCCCC2)cc1[N+](=O)[O-] | -1 | 0 | -1 | 0 | / | /
COC(=O)CN1CCN(S(=O)(=O)c2ccc(Br)cc2)CC1 | 6 | 0 | 8 | 0 | / | /
CCOc1cc(C=O)ccc1OCCOc1ccccc1OC | 7 | 11* | -2 | 0 | 1 | 12
Cc1ccc(N2C(=O)CC(Sc3nc4c(cc3C#N)CCCCCC4)C2=O)cc1 (stereo not drawn) | 3 | 0 | 1 | 0 | / | /
C/C(=C\c1ccccc1)CN1CCC2(CCC(CNC(=O)c3ccco3)O2)CC1 (stereo not drawn) | 2 | 1 | 18 | 0 | / | /
SMILES | TEAD-YAP inh | GPR151 ag | MITF inh | FBW7 activator | GPR151 confirm | GPR119 counter
CCOC(=O)C1C(=O)CC(C)(O)C(C(=O)OCC)C1c1ccc(C)s1 (stereo not drawn) | 6 | 0 | 12 | 1 | / | /
COc1ccc(SCCC(=O)Nc2ccc3sc(C)nc3c2)cc1 | -9 | 6.2* | 8 | -1 | 1 | 8
N#C/C(=C\c1c[nH]c2ccccc12)C(=O)N1CCc2ccccc2C1 | -10 | -1 | -12 | 0 | / | /
Oc1ccccc1C=Nc1ccc(Br)cn1 | -5 | -1 | -15 | 1 | / | /
CC(C)Cc1nc(SCC(=O)Nc2ccccc2)c2c(=O)n(C)c(=O)n(C)c2n1 | 4 | 8.1* | -13 | 0 | 0 | 11
N#CCC(=O)NCCOc1ccccc1 | 4 | 8.6* | 11 | 0 | 1 | 1
CCc1cccc(OCC(=O)Nc2ccccc2C(N)=O)c1 | -22 | 10* | 0 | 0 | -1 | 7
CCCCOc1ccc(C(=O)N/C(=C\c2ccco2)C(=O)OC)cc1 | -3 | 0 | 10 | 0 | / | /
O=C1CC(N2CCN(c3ccccn3)CC2)C(=O)N1c1cccc(Cl)c1 (stereo not drawn) | -6 | -1 | -5 | 0 | / | /
O=C(COc1ccc(C(=O)N2CCN(c3ccccc3Cl)CC2)cc1)C1CC1 | -11 | 0 | 1 | 0 | / | /
Cc1cccc(OCC(=O)Nc2ccc(S(=O)(=O)N(C)Cc3ccccc3)cc2)c1 | -9 | 5.6* | -7 | 0 | 0 | 4
O=C(NCCN1CCOCC1)c1ccc2c(c1)ncn2-c1ccc(F)cc1F | -1 | 5.4* | 17 | 0 | -1 | -11
C=CCN1C(=O)/C(=C\C=C\c2ccccc2[N+](=O)[O-])C(=O)NC1=S | 5 | -2 | 0 | 0 | / | /
CCOC(=O)c1sc2ncn(Cc3ccc(C(F)(F)F)cc3)c(=O)c2c1C | -3 | 6.2* | 9 | 0 | 1 | 11
Cc1nc2cc(C(=O)N3CCC4(CC3)NC(=O)c3ccccc3N4)ccc2n1C | -6 | 0 | 4 | 0 | / | /
Cc1ccc(C2=NN3C(C2)c2ccccc2OC3c2ccc(C(C)(C)C)cc2)cc1 (stereo not drawn) | -58 | 0 | 5 | 0 | / | /
COc1ccccc1C(=O)Nc1nnc(S(=O)(=O)N2CCOCC2)s1 | -7 | 7.9* | -2 | 0 | 1 | 4
CC1CC(C)CN(c2ccc(N3C(=O)CC(C)C3=O)cc2[N+](=O)[O-])C1 (stereo not drawn) | 1 | 6.5* | 5 | 0 | 0 | 1
Cc1nc2c(-c3ccccc3)c(C)nn2c(C)c1CCC(=O)Nc1ccccn1 | -1 | 5.0* | 1 | 0 | 0 | 3
Cc1ccc(C)c(N2C(N)=NC(N)=NC23CCCCC3)c1 | -5 | 0 | -14 | 0 | / | /
O=C(NCc1ccccn1)N1c2ccccc2Sc2ccccc21 | -2 | 0 | 21 | 0 | / | /
Cc1cnc(NCCN2CCOCC2)nc1Nc1ccc2c(c1)OCO2 | 8 | 4 | -2 | 0 | / | /
Cc1ccc(C(=O)CCC(=O)Nc2cc(C)[nH]n2)cc1 | 21 | 2 | 8 | 0 | / | /
O=C1CCCCN1c1cccc(NS(=O)(=O)c2ccccc2)c1 | 0 | -1 | 4 | 0 | / | /
